High-throughput results: PubChem BioAssay, Broad Institute
aSyn 5UTR act = Activators working through SNCA 5'UTR binding (MLPCN). alpha-synuclein 5'UTR reporter, activators screen. activity score, % (tested at 7.5 µM), hits read low. 300,000 compounds, 7.1% hits. AID 1814; in the data active means activity score below about -60%
An asterisk follows results filed as active. These entries were drawn from the full list.

SMILES | aSyn 5UTR act
Clc1cc(Cl)c(OCc2nc(-c3ccccn3)no2)cc1Cl | -85*
COc1ccc(NC(=O)c2[nH]c(C)c(C(C)=O)c2C)cc1 | -193*
CN(C)/C=C/C(=O)/C=C/c1ccc(Cl)cc1 | -180*
COc1cccc(C(=O)Nc2cccc(-c3ccc(N4CCOCC4)nn3)c2)c1 | -72*
S=C(Nc1ccccc1Cl)N1CCC(c2ccccc2)C1 (stereo not given) | -120*
CCOC(=O)N/N=C/c1ccc(N(CC)CC)cc1O | -432*
CCOc1ccc(OCc2ccc(C(=O)N/N=C(\C)c3ccccn3)cc2)cc1 | 64
CCc1ccc(Nc2nnc(SCC(=O)Nc3cccc(S(=O)(=O)NC4=NCCCCC4)c3)s2)cc1 | -147*
Cc1cc(C)c2c(N)c(C(=O)NNC(=O)c3ccccc3)sc2n1 | -108*
COc1cc(/C=N/NC(=S)NC2CC3CC2C2C=CCC32)ccc1O (stereo not given) | -116*
Cc1ccc(C2=NN3C(C(=O)c4ccccc4)Oc4ccccc4C3C2)cc1 (stereo not given) | -146*
COc1cc2c(cc1NC(=O)CSc1nccn1C)oc1ccccc12 | -229*
Cc1ccc2sc(N3CCN(C(=O)c4ccc([N+](=O)[O-])o4)CC3)nc2c1C | -76*
O=C(N/N=C/c1ccc(Br)s1)c1c[nH]c2ccccc12 | -152*
CC(C)OC(=O)Cc1nc2sc(-c3ccccc3)cc2c(=O)[nH]1 | -87*
O=C(Nc1ccccc1)Nc1nc(-c2ccccc2)cs1 | -88*
CCOC(=O)C1CCN(C(=O)C2CCN(c3ncnc4c3nc3n4CCCCC3)CC2)CC1 | -108*
N#Cc1cnn(-c2ncnc3sc(-c4ccccc4)cc23)c1N | -65*
COc1ccccc1C(=O)N/N=C/c1ccc2c(c1)OCO2 | -173*
CN(C)c1ccc(/C=N/N2CCN(c3ccccn3)CC2)cc1 | -126*
COc1ccccc1C(=O)O/N=C(\N)c1ccc(Cl)cc1 | -264*
CCCC(=O)N1CCCC(c2nc(-c3cccc(OC)c3)no2)C1 (stereo not given) | -84*
O=C(COc1ccc2ccccc2c1Br)Nc1ccncc1 | -84*
O=c1[nH]c2ccccc2nc1-c1cccs1 | -152*
CCc1ccc(C(=O)c2cc3ccc(O)cc3oc2=O)cc1 | -106*
SMILES | aSyn 5UTR act
COc1ccc(C)cc1-n1nnnc1SCc1nc2ccccc2s1 | -148*
Clc1ccc(C#Cc2cccnc2)cc1 | -187*
Cc1ccc(NC(=O)C2COc3ccccc3O2)cc1 (stereo not given) | -154*
Cc1ccc(C(=O)c2nc3c(n2O)CCCC3)cc1 | -86*
O=C1Nc2cc(Cl)c(Cl)cc2N(O)N1c1ccc(Cl)cc1 | -149*
Cc1cc(NC(=O)c2ccc(C)c(C)c2)no1 | -106*
Nc1nc(-c2ccc(Br)s2)c(Br)s1 | -77*
CCOC(=O)c1ccc(NC(=O)c2ccco2)cc1 | -189*
Cc1ccc(C(=O)NCCn2cc(SCC(=O)Nc3nnc(C)s3)c3ccccc32)cc1 | -109*
CC(/C=C1\SC(=O)N(CCCC(=O)O)C1=O)=C\c1ccccc1 | 103
CCC1(C)Cc2c(sc3nc(SC)n(Cc4ccccc4)c(=O)c23)CO1 (stereo not given) | -118*
O=C(/C=C/c1cccc(Br)c1)c1ccc2c(c1)OCO2 | -72*
CCOC(=O)c1[nH]c2ccccc2c1NC(=S)Nc1cc(C)ccc1C | -88*
O=C(Nc1ccc(Cn2cccn2)cc1)c1ccc(COc2ccccc2Br)cc1 | -107*
Cc1ccc(Nc2nc3ccccc3c(=O)[nH]2)cc1C | -195*
CN(C)c1ccc(NC(=O)CSc2nc(N)c(C(=O)Nc3ccc(N(C)C)cc3)s2)cc1 | -151*
N#Cc1cn(-c2ccccc2)nc1C(=O)c1ccccc1 | -192*
O=C(NC(=S)Nc1ccc(Br)cc1)C1CCCCC1 | -68*
O=C(Nc1ccc(F)cc1Cl)c1ccc2c(=O)n3c(nc2c1)CCCCC3 | -144*
CCCC(=O)Nc1ccc(C#Cc2ccccc2)cc1 | -68*
COc1nc(C)ccc1-c1noc(-c2ccncc2)n1 | -125*
O=C1/C(=C/Nc2cccc([N+](=O)[O-])c2)CCc2ccccc21 | -186*
N#C/C(=C(/O)c1cccc(F)c1)c1nc2ccccc2s1 | -149*
C/C(=N\NC(=O)c1c(Br)cnn1C)c1ccc(NC(=O)c2ccc(F)cc2)cc1 | -108*
c1ccc2[nH]c(SCc3cn4ccccc4n3)nc2c1 | -62*
SMILES | aSyn 5UTR act
O=C(CN1C(=O)c2ccccc2S1(=O)=O)c1ccccc1F | 82
CCOC(=O)C1CCCN(C(=O)c2cc(COc3ccc(C)nc3)on2)C1 (stereo not given) | -86*
Fc1ccc2c(Cl)c(-c3nnc(-c4cccs4)o3)sc2c1 | -178*
Cc1ccccc1/C(N)=N/OC(=O)c1ccc(F)cc1 | -177*
O=C(Nc1cnc2ccccn2c1=O)c1ccc(Cl)cc1 | -139*
NC1=NC2=C(CCCC2)C2(CCCCC2)S1 | 77
